Inconclusive results are not listed. Calls of active or inactive are those of the source. Unless noted, calls come from the whole dose curve.
Tests used:
[1] = Nuclear factor erythroid 2-related factor 2/antioxidant responsive element (Nrf2/ARE) small molecule agonists: qHTS cell viability counter screen in human keratinocytes (AID 1919968; active = well fitted curve in the direction sought with a large enough effect in the repeat runs; an effect the other way counts as inactive or inconclusive; note: nearly all actives have a fitted effect of over 55% in size)
Method in brief: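 HaCaT ARE reporter line, 1,500 cells/well; 5 h settle, 37 C/5% CO2; cpd in DMSO pinned; 23 h exposure; CellTiter-Fluor, 1 h; fluorescence.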

[2] = biological target: Gonadotropin-releasing hormone receptor (Homo sapiens) (UniProt P30968); test: Human gonadotropin-releasing hormone receptor (GnRHR) small molecule agonists, calcium flux assay in GnRHR-HEK293 cells (AID 1920063); note: nearly all actives have a fitted effect of over 35% in size
Method in brief: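 GnRHR-HEK293, 1500 cells/well, 18 h 37 C/5% CO2; Ca dye 1 h 37 C; cpd pinned (DMSO), agonist mode; kinetic FL 480/540, 3 min, 1 s reads; 15 conc, n=3.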

[3] = biological target: KiSS-1 receptor (Homo sapiens) (UniProt Q969F8); test: Human kisspeptin (KISS1R) small molecule agonists, calcium flux assay in KISS1R-HEK293 cells (AID 1920064; active = well fitted curve in the direction sought with a large enough effect in the repeat runs; an effect the other way counts as inactive or inconclusive)
Method in brief: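 Stable human KISS1R HEK293 line; 18 h plating, 37 C/5% CO2; calcium dye 1 h 37 C; compound pin transfer; kinetic fluorescence Ex/Em 480/540, 3 min.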

[4] = G protein-coupled receptor (GPCR) small molecule agonists, calcium flux assay: HEK293 wild type cell line counter screen (AID 1920065)
Method in brief: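 Kinetic fluorescence at Ex/Em 480/540, recorded every second over 3 min, served as the read-out after compound addition. Each compound was tested at 15 concentrations in triplicate on cells pre-loaded with calcium dye for 1 h.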

[5] = p53 small molecule agonists, cell-based qHTS assay with human liver microsomes (AID 1963577)
Method in brief: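 p53RE-bla cells, 4,000/well, compound added after 5 h, with human liver microsomes 0.5 mg/mL and NADPH 0.5 mg/mL final; 16 h at 37 C, then LiveBLAzer 2 h RT, fluorescence.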

[6] = p53 small molecule agonists, cell-based qHTS assay with rat liver microsomes (AID 1963578)
Method in brief: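 p53RE-bla cells, 4,000/well, pre-incubated 5 h, then given compounds plus rat liver microsomes (0.5 mg/mL final) and NADPH (0.5 mg/mL final). Incubation 16 h at 37 C; beta-lactamase reporter read by LiveBLAzer fluorescence after 2 h at room temperature.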

[7] = p53 small molecule agonists, cell-based qHTS assay with human liver microsomes: qHTS cell viability counter screen (AID 1963579); note: nearly all actives have a fitted effect of over 45% in size
Method in brief: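 p53RE-bla cells, 4,000/well, dosed 5 hours after plating, with human liver microsomes (0.5 mg/mL final) plus NADPH (0.5 mg/mL final), 16 hours at 37 C. Viability read as CellTiter-Glo luminescence after 30 min at room temperature.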

[8] = p53 small molecule agonists, cell-based qHTS assay with rat liver microsomes: qHTS cell viability counter screen (AID 1963580); note: nearly all actives have a fitted effect of over 45% in size
Method in brief: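 In HCT-116 cells carrying a p53 response element-bla reporter, compounds were metabolically activated in situ by rat liver microsomes with NADPH over 16 h. Cell ATP content then served as the cytotoxicity measure.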

[9] = p53 small molecule agonists, cell-based qHTS assay: qHTS cell viability counter screen (AID 1963581); note: nearly all actives have a fitted effect of over 45% in size
Method in brief: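 HCT-116 p53RE-bla cells, 4,000/well, plated 5 h before compound pin transfer; 16 h at 37 C; bla substrate 2 h RT; then CellTiter-Glo, 30 min RT, luminescence.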

[10] = p53 small molecule agonists, cell-based qHTS assay (AID 1963582; active = well fitted activation curve with a large enough effect in the signal ratio in the repeat runs, not every such curve was filed as active; the % refers to the signal ratio)
Method in brief: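 Reporter line: p53RE-bla. Pre-incubation 5 h, 37 C, 5% CO2; compound (DMSO, pin tool) 16 h, 37 C; B/G FRET substrate 2 h RT; fluorescence intensity read.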

[11] = biological target: 5-hydroxytryptamine receptor 2A (Homo sapiens) (UniProt P28223); test: 5-hydroxytryptamine receptor 2A (HTR2A) small molecule antagonists, cell-based qHTS assay (AID 1963586); note: nearly all actives have a fitted effect of over 45% in size; note: potency is the fitted concentration of half-maximal effect
Method in brief: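 Antagonist-mode intracellular calcium assay: DOI (4 nM) added after 5 min compound pre-incubation at room temperature to dye-loaded HTR2A-CHO cells. Fluorescence followed for 3 min, sampled every second.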

[12] = biological target: 5-hydroxytryptamine receptor 2A (Homo sapiens) (UniProt P28223); test: 5-hydroxytryptamine receptor 2A (HTR2A) small molecule agonists, cell-based qHTS assay (AID 1963587); note: nearly all actives have a fitted effect of over 30% in size
Method in brief: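 HTR2A-CHO cells, plated 18 h at 37 C/5% CO2, dye-loaded 1 h at 37 C; compounds in DMSO added by pin tool (agonist mode). Intracellular calcium flux read as kinetic fluorescence on FDSS over 2 min at 1 s intervals.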

[13] = biological target: Muscarinic acetylcholine receptor M1 (Homo sapiens) (UniProt P11229); test: Cholinergic receptor muscarinic 1 (CHRM1) small molecule antagonists, cell-based qHTS assay (AID 1963588); note: nearly all actives have a fitted effect of over 40% in size
Method in brief: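 CHRM1-CHO calcium-flux assay, antagonist mode. Cells were seeded 18 h, dye-loaded 1 h at 37 C and given compound for 5 min at RT, then acetylcholine was added at 50nM. FDSS fluorescence was read 3 min; 15 concentrations, three runs.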

[14] = biological target: Muscarinic acetylcholine receptor M1 (Homo sapiens) (UniProt P11229); test: Cholinergic receptor muscarinic 1 (CHRM1) small molecule agonists, cell-based qHTS assay (AID 1963589); note: nearly all actives have a fitted effect of over 35% in size
Method in brief: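 Human M1 in stable CHO line; 18 h plating, 1 h dye load 37 C; cpd added (agonist mode); Ca2+ fluorescence kinetic read, 1 s intervals; 15 conc, 3 runs.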

[15] = biological target: Beta-2 adrenergic receptor (Homo sapiens) (UniProt P07550); test: Adrenergic beta2 receptor (ADRB2) small molecule antagonists, cell-based qHTS assay (AID 1963592); note: series mostly up to about 92 µM; nearly all actives have a fitted effect of over 50% in size
Method in brief: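 Cells (CHO, stable ADRB2 overexpression) incubated 18-20hr at 37C; compounds added from DMSO; agonist mix (1nM isoproterenol, 100uM IBMX, 25uM Ro-20-1724) added; 0.5hr RT; d2-cAMP and anti-cAMP-cryptate added; 1hr RT; 665/615 nm read.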

[16] = biological target: Beta-2 adrenergic receptor (Homo sapiens) (UniProt P07550); test: Adrenergic beta2 receptor (ADRB2) small molecule agonists, cell-based qHTS assay (AID 1963593);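 note: CHO cells stably overexpressing human ADRB2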
Method in brief: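 CHO cells stably over-expressing ADRB2 were plated overnight at 37C, then dosed with compounds plus a stimulation mix containing 100uM IBMX and 25uM Ro-20-1724 for 0.5hr at room temperature. cAMP was measured by HTRF competition, 1hr.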

[17] = biological target: D(2) dopamine receptor (Homo sapiens) (UniProt P14416); test: Dopamine D2 receptor (DRD2) small molecule agonists, cell-based qHTS assay (AID 1963594); note: nearly all actives have a fitted effect of over 35% in size
Method in brief: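 HEK293 cells stably expressing DRD2 were cultured 24 h at 37 C, then given Ro20-1724 (0.1 mM final) and compounds for 10 min at room temperature. NKH477 (200nM) was then added for 30 min. cAMP was read by HTRF.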

[18] = biological target: D(2) dopamine receptor (Homo sapiens) (UniProt P14416); test: Dopamine D2 receptor (DRD2) small molecule antagonists, cell-based qHTS assay (AID 1963595; active = well fitted inhibition curve with a large enough effect in the signal ratio in the repeat runs, with a control signal flat; the % refers to the signal ratio)
Method in brief: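 Stable D2 receptor HEK293 line, 24 h after seeding. Compound preincubated 10 min, then quinpirole (12 nM) with forskolin analogue NKH477 (200 nM), 30 min, room temperature. Detection by time-resolved FRET of cAMP.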

[19] = cAMP Responsive Elements (CRE) small molecule agonists, cell-based qHTS assay (AID 1963590)
Method in brief: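 HEK 293T CRE-bla, 2,000 cells/well, 18 h preincubation 37 C/5% CO2; cpds (DMSO) pinned, 3 h; LiveBLAzer B/G FRET substrate, 2 h RT.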

[20] = cAMP Responsive Elements (CRE) small molecule antagonists, cell-based qHTS assay (AID 1963591; active = well fitted inhibition curve with a large enough effect in the signal ratio in the repeat runs, not every such curve was filed as active; the % refers to the signal ratio)
Method in brief: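 Beta-lactamase reporter read by FRET substrate (LiveBLAzer B/G) after 2 h at room temperature. CRE-bla HEK293T cells had received compound plus 0.25 uM (final) NKH477 for 3 h at 37 °C.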
% is set by controls: 0 for no effect and ±100 for the full control effect.

Sequence of D(2) dopamine receptor (Homo sapiens) (P14416 whole entry, looked up): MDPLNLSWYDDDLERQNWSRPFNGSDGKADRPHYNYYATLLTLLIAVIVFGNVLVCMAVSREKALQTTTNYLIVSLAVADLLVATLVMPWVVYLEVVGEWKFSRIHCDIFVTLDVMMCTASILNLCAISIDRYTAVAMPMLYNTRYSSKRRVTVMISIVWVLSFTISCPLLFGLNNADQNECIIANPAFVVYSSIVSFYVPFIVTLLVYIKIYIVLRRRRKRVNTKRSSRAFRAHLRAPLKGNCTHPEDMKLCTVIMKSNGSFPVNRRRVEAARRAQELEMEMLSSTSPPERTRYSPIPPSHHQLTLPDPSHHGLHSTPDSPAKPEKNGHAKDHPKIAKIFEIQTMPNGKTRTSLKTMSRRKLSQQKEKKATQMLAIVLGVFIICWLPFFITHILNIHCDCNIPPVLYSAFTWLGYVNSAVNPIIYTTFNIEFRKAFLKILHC
Sequence of KiSS-1 receptor (Homo sapiens) (Q969F8 whole entry, looked up): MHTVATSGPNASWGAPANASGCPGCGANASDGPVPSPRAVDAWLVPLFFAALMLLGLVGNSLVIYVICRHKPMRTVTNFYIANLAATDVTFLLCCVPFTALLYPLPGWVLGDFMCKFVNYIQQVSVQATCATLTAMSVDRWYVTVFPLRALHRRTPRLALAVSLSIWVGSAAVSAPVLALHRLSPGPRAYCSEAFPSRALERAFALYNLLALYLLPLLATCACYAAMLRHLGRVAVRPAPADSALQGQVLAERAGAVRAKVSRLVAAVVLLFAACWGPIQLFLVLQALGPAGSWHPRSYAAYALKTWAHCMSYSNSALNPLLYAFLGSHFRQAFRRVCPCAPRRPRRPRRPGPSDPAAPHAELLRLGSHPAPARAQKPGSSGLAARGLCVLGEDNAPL
Sequence of Beta-2 adrenergic receptor (Homo sapiens) (P07550 whole entry, looked up): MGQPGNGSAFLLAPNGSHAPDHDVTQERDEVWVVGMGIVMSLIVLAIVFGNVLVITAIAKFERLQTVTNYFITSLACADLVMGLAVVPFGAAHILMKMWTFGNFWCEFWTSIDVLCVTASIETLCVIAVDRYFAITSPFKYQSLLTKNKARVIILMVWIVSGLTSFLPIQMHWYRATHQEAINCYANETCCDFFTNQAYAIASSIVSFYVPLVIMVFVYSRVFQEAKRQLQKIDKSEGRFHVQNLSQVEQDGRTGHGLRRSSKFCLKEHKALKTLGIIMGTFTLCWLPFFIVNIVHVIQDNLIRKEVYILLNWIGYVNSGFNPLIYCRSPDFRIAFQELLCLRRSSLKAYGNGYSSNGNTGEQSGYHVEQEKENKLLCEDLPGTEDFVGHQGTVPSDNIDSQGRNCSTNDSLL
Sequence of 5-hydroxytryptamine receptor 2A (Homo sapiens) (P28223 whole entry, looked up): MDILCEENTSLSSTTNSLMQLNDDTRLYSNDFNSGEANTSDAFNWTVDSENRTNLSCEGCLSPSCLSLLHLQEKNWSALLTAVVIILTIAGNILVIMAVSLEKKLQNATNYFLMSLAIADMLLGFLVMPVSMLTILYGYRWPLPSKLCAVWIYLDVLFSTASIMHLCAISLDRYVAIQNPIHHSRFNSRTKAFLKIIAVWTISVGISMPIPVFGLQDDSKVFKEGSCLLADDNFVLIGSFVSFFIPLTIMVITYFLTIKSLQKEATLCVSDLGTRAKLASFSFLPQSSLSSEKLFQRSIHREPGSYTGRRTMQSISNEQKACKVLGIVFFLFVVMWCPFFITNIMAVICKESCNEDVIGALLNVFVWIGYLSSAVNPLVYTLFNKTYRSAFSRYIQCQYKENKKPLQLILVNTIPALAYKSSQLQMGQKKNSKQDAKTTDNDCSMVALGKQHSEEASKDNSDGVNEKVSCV
Sequence of Gonadotropin-releasing hormone receptor (Homo sapiens) (P30968 whole entry, looked up): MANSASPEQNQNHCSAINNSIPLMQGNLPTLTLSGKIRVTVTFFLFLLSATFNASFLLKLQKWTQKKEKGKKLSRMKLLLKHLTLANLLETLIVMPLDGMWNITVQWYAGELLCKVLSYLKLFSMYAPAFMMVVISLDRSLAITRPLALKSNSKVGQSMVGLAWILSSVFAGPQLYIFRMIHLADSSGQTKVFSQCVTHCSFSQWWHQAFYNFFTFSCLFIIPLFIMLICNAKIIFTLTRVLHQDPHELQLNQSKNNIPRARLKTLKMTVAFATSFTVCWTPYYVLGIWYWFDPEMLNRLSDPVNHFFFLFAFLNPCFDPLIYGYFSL
Sequence of Muscarinic acetylcholine receptor M1 (Homo sapiens) (P11229 whole entry, looked up): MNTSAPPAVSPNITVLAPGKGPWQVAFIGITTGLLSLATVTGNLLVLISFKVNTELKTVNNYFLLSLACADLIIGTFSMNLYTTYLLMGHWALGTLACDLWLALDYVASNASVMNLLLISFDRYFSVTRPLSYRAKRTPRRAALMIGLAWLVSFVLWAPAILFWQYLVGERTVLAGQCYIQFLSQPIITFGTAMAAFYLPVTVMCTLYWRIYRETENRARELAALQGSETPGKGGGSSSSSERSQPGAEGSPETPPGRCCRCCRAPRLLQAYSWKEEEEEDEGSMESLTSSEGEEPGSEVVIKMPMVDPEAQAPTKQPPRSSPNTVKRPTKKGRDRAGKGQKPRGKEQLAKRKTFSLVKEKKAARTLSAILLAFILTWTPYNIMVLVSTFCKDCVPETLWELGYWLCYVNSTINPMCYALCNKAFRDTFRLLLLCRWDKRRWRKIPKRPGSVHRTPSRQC

O=C(OCCOCCOCCOC(=O)c1ccccc1)c1ccccc1
inactive: Potency [1] | Potency [2] | Potency [3] | Potency [4] | Potency [5] | Potency [6] | Potency [7] | Potency [8] | Potency [9] | Potency [10] | Potency [11] | Potency [12] | Potency [13] | Potency [14] | Potency [15] | Potency [16] | Potency [17] | Potency [18]

O=C(O)c1ccccc1Nc1cc(Cl)ccc1C(=O)O
inactive: activity change, negative = cytotoxicity [1] 0.544% [at 19 µM] | activity change [2] -1.18% [at 11.8 µM, stronger effect = higher value] | activation [3] 0.0094% [at 15.8 µM] | activation [4] -0.251% [at 11.8 µM] | activation [5] -15.2% [at 13.5 µM] | activation [6] -10.2% [at 13.6 µM] | activity change, negative = cytotoxicity [7] -16.4% [at 13.5 µM] | activity change, negative = cytotoxicity [8] -20.9% [at 13.5 µM] | activity change, negative = cytotoxicity [9] -5.7% [at 13.5 µM] | activation [10] 1.24% [at 13.5 µM] | activity, negative = inhibition [11] 13.3% [at 12.7 µM] | activation [12] -3.1% [at 15.9 µM] | activity, negative = inhibition [13] 22.2% [at 12.6 µM] | activation [19] -0.0043% [at 19 µM] | activity change, negative = inhibition [15] 5.54% [at 19 µM] | activation [16] -0.399% [at 19 µM] | activity change, negative = inhibition [18] -1.66% [at 18.9 µM]

COC(C(=O)O)c1ccccc1 (stereo not given)
inactive: Potency [1] | Potency [2] | Potency [3] | Potency [4] | Potency [5] | Potency [6] | Potency [7] | Potency [8] | Potency [9] | Potency [11] | Potency [12] | Potency [13] | Potency [14] | Potency [19] | Potency [20] | Potency [15] | Potency [16] | Potency [17] | Potency [18]

O=c1[nH]nc(-c2ccc([N+](=O)[O-])o2)o1
inactive: Potency [1] | Potency [2] | Potency [3] | Potency [4] | Potency [5] | Potency [6] | Potency [7] | Potency [8] | Potency [9] | Potency [10] | Potency [11] | Potency [12] | Potency [13] | Potency [14] | Potency [17] | Potency [18]

Cc1ccc2c(Br)cc(Br)c(O)c2n1
inactive: Potency [1] | Potency [2] | Potency [3] | Potency [4] | Potency [5] | Potency [6] | Potency [7] | Potency [8] | Potency [9] | Potency [10] | Potency [12] | Potency [13] | Potency [14] | Potency [19] | Potency [15] | Potency [17] | Potency [18]

CS(C)=O
inactive: Potency [1] | Potency [2] | Potency [3] | Potency [4] | Potency [5] | Potency [6] | Potency [7] | Potency [8] | Potency [9] | Potency [10] | Potency [19] | Potency [20] | Potency [15] | Potency [16] | Potency [17]

COc1cc(/C=C/c2ccccc2)oc(=O)c1
inactive: Potency [1] | Potency [2] | Potency [3] | Potency [4] | Potency [5] | Potency [6] | Potency [7] | Potency [8] | Potency [9] | Potency [11] | Potency [12] | Potency [13] | Potency [14] | Potency [15] | Potency [17] | Potency [18]

C#CCN(C)CCCOc1ccc(Cl)cc1Cl
active: Potency [11] 16.3 µM
inactive: Potency [1] | Potency [2] | Potency [3] | Potency [4] | Potency [5] | Potency [6] | Potency [7] | Potency [8] | Potency [9] | Potency [10] | Potency [12] | Potency [14] | Potency [19] | Potency [20] | Potency [15] | Potency [16]

CC(Oc1c(Cl)cccc1Cl)C1=NCCN1 (stereo not given)
inactive: Potency [1] | Potency [2] | Potency [3] | Potency [4] | Potency [5] | Potency [6] | Potency [7] | Potency [8] | Potency [9] | Potency [10] | Potency [11] | Potency [13] | Potency [14] | Potency [19] | Potency [20] | Potency [15] | Potency [17] | Potency [18]

CC(C)C(O)(c1ccc(OC(F)(F)F)cc1)c1cncnc1 (stereo not given)
inactive: Potency [1] | Potency [2] | Potency [3] | Potency [4] | Potency [5] | Potency [6] | Potency [7] | Potency [8] | Potency [9] | Potency [10] | Potency [11] | Potency [12] | Potency [13] | Potency [19] | Potency [20] | Potency [15] | Potency [16] | Potency [17] | Potency [18]

C=CCOC(=O)CCC1CCCCC1
inactive: Potency [1] | Potency [2] | Potency [3] | Potency [4] | Potency [5] | Potency [6] | Potency [7] | Potency [8] | Potency [9] | Potency [10] | Potency [11] | Potency [13] | Potency [14] | Potency [19] | Potency [20] | Potency [15] | Potency [16] | Potency [17] | Potency [18]

Cc1c[nH]c(=O)[nH]c1=O
inactive: Potency [1] | Potency [2] | Potency [3] | Potency [4] | Potency [5] | Potency [6] | Potency [7] | Potency [8] | Potency [9] | Potency [10] | Potency [11] | Potency [12] | Potency [13] | Potency [19] | Potency [20] | Potency [15] | Potency [16] | Potency [17] | Potency [18]

Source: PubChem BioAssay (Tox21)
